# Cruzain inh Det = inhibitors of Trypanosoma cruzi cruzain with detergent; P25779; purified cruzain, Z-FR-AMC fluorescence, 0.01% Triton; Potency, µM, for the others: max response, negative = inhibition, actives largely listed as inhibitors; 200,000 compounds, 0.43% hits; AID 1478;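 also: plate controls were neutral wells for no effect and buffer without enzyme for full effect; nearly all actives have a fitted effect of over 40% in size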
# Target sequence (P25779 123-467 limits assumed): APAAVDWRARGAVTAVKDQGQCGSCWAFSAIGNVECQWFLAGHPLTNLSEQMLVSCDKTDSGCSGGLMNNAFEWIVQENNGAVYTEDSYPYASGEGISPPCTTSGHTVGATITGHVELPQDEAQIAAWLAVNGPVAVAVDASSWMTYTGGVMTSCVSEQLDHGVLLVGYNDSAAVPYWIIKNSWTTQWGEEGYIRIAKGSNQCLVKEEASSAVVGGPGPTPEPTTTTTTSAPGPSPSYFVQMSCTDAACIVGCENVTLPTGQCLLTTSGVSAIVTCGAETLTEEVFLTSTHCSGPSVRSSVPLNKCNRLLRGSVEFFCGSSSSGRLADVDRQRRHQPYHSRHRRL
#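 Detergent-containing arm of a paired screen for aggregation-based inhibition: 0.01% Triton X-100 present. Cruzain at 1.5 nM cleaved 2 uM Z-FR-AMC at pH 5.5 with 5 mM DTT; AMC fluorescence gain over 60 s measured activity.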
# Cruzain inh noDet = inhibitors of Trypanosoma cruzi cruzain without detergent; purified cruzain, Z-FR-AMC fluorescence, no detergent; Potency, µM, without a hit: max response, negative = inhibition, hits mostly inhibitors; 200,000 compounds, 2.3% hits; AID 1476;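 also: plate controls were enzyme without inhibitor for no effect and buffer without enzyme for full effect; nearly all actives have a fitted effect of over 40% in size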
#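 Purified cruzain at 1.5 nM, pre-incubated 15 min with compound at room temperature in 100 mM sodium acetate pH 5.5, 5 mM DTT, 0.00005% Triton X-100. Reaction started with 2 uM Z-FR-AMC; AMC fluorescence increase over 60 s gives rate.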
# Numbers without * were called inactive; ? = inconclusive; ! = a repeat was not active. Most compounds without a hit are left out; they make up all but 2.5% or so of the library. Calls follow the shape of the dose curve; as a rule, active = well fitted curve in the direction sought with a large enough effect; inconclusive = small, poorly fitted or top-dose-only effect, or another doubt; inactive = no such curve, though single readings can be large; an effect the other way counts as inactive or inconclusive. Potency is read from the fitted curve at half-maximal effect.
SMILES,Cruzain inh Det,Cruzain inh noDet
CNC(=O)[C@@H](Cc1ccccc1)N(C)C(=O)[C@@H](Cc1ccc2ccccc2c1)N(C)C(=O)/C=C/CC(C)(C)N,-2%,2%
O=S(=O)(NCCS(=O)(=O)N1CCN(c2cccc(Cl)c2)CC1)c1ccc(F)cc1,-8%,2%
COC(=O)c1c(NC(=O)c2c(OC)cccc2OC)sc2c1CCCC2,-3%,6%
CCOC(=O)C(Cc1c[nH]c2ccccc12)NC(=O)COc1ccc(Cl)cc1 (stereo unspecified),-8%,11%
Cc1ccc(C(=O)c2sc(Nc3ccccc3)c(C#N)c2N)cc1,-5%,8%
Cc1cccc(-n2cnc3cc(C(=O)NCc4ccccc4Cl)ccc32)c1,1%,-1%
CN(C)c1ncc2nc(-c3cc(F)cc(F)c3)c(=O)n(C)c2n1,12%,20µM*
Oc1ccc(Nc2nc(-c3ccc(Cl)cc3)nc3ccccc23)cc1,-8%,?
CCOC(=O)C1CCN(C(=O)C2CCN(C3=NS(=O)(=O)C(c4ccc(C)c(C)c4)=C3C)CC2)CC1,-3%,?
CC(C)c1ccc(Cn2ccc3c4c(N)nc(NC5CC5)nc4ccc32)cc1,-7%,-8%
CCOc1ccc(CCNC(=O)c2nn(-c3ccc(OC)cc3)c(=O)c3c2c2ccccc2n3C)cc1OCC,-1%,-3%
O=C(CSc1nc2ccccc2c(=O)n1CCC(=O)NC1CCCCC1)Nc1ccccc1Cl,2%,5%
COc1ccc(NC(=O)c2csc3c2CCCC3)cc1,-3%,-6%
CSc1ccc(CCNC(=O)c2ccc3c(c2)c(C)c(C)n3Cc2ccc(F)cc2)cc1,2%,16µM*
O=C(NCc1ccccc1Cl)c1cc2ccccc2o1,-10%,-14%
Cc1ccc(NC(=O)Cn2c(=O)n(Cc3ccc(C(=O)NCc4ccc5c(c4)OCO5)cc3)c(=O)c3ccccc32)cc1,-4%,?
Nc1nonc1-c1nc2ccccc2n1Cc1c(Cl)cccc1Cl,-4%,25µM*
COc1ccc(-c2nn(-c3ccccc3)cc2C(=O)Nc2ccccc2OC)cc1,-3%,-3%
Cc1ccccc1NS(=O)(=O)c1cc(C(=O)NCCC2=CCCCC2)ccc1Cl,-2%,-1%
Cc1ccc(NC(=O)c2nnn(CC(=O)Nc3ccc(C)c(Cl)c3)c2N)c(C)c1,1%,10µM*
Cc1cccc(-c2nc(SCCCOc3ccccc3Cl)n3[nH]c(=O)cc3n2)c1,3%,16µM*
COc1ccc2[nH]c(=O)c(CN(Cc3cccs3)S(=O)(=O)c3cccc4nsnc34)cc2c1,-1%,32µM*
COc1ccc(NS(=O)(=O)c2ccc(NC(=S)NC(=O)c3ccc(Br)cc3)cc2)nn1,-7%,2%
COc1cccc(-c2nn(-c3ccccc3)cc2C(=O)n2nnc3ccccc32)c1,-14%,32µM*
Cc1ccc(NC2=C/C(=N/S(=O)(=O)c3cccs3)c3ccccc3C2=O)cc1C,-1%,10µM*
SMILES,Cruzain inh Det,Cruzain inh noDet
COc1cccc2c1C(=O)c1c(O)c3c(c(O)c1C2=O)C[C@](O)(/C(C)=N\O)C[C@@H]3O[C@H]1C[C@H](N)[C@@H](O)[C@H](C)O1,-7%,-13%
Oc1cccc(-c2nc(-c3cccs3)c(-c3cccs3)[nH]2)c1,-12%,12%
Cc1ccc(Cn2ccnc2SCC(=O)Nc2nnc(C)s2)cc1,1%,-16%
O=C(Nc1cccc(S(=O)(=O)Nc2ccccc2Cl)c1)c1ccc(Cl)nc1,-4%,0%
Cc1ccc(NC(=O)Cn2nc(-c3ccccc3)nc(Cc3ccc(Cl)cc3)c2=O)cc1,1%,25µM*
COc1ccc(C(=O)N2CCc3cc(OC)c(OC)cc3C2COc2ccccc2OC)cc1 (stereo unspecified),0%,?
COc1cccc(CNC(=O)Nc2cc(C(=O)NCc3cccc(F)c3)ccc2N2CCCC2)c1,-6%,24%
Cc1nn(-c2ccccc2)c2c1cc1c(=O)n(C)c(=O)nc-1n2-c1cccc(Cl)c1,-2%,1%
CCOC(=O)/C(C#N)=C/c1ccc(-c2ccccc2)o1,-11%,13%
Oc1[nH]c2ccccc2c1N=NC(=S)NCCc1ccccc1,-11%,1%
CC(/C=N\Nc1nnc2c(n1)[nH]c1c(C)cccc12)=C\c1ccco1,2%,4µM*
Nc1c(C(=O)Nc2ccc(Cl)cc2F)sc2nc(-c3cccs3)ccc12,-11%,25µM*
O=C1C(=Cc2ccco2)C(=O)c2ccccc21,-4%,-5%
NC(=O)c1c(NC(=O)CSc2nc3c(c(C(F)(F)F)n2)CCc2ccccc2-3)sc2c1CCCC2,0%,?
CC(=O)c1cccc(S(=O)(=O)N2CCN(c3nc4cc(C)cc(C)c4cc3C#N)CC2)c1,-1%,16µM*
CCOc1ccc(-c2nnc(SCC(=O)Nc3cccc(C#N)c3)o2)cc1,25µM*,25µM*
c1ccc(CNc2ncnc3ccc(-c4cccnc4)cc23)cc1,-4%,3%
COc1cccc(NC(=O)Cn2c(=O)n(-c3ccccc3)c(=O)c3ccc(C(=O)NCc4ccc5c(c4)OCO5)cc32)c1,-3%,?
CN(C)S(=O)(=O)c1ccc(C(=O)NCCSc2c(-c3ccc(Br)cc3)[nH]c3ccccc23)cc1,1%,25µM*
CC(C)CC(=O)Nc1ccc(S(=O)(=O)Nc2cc3c(cc2N2CCOCC2)n(C)c(=O)c(=O)n3C)cc1,-3%,?
CN(C)c1ccc(C(=C2C=CC(=[N+](C)C)C=C2)c2ccc(N(C)C)cc2)cc1,-21%,20µM*!
CN1CCN(c2ncnc3ccc(-c4ccccc4C(F)(F)F)cc23)CC1,-2%,3%
Fc1ccc(Nc2nc(SCc3cccc(F)c3)nc3ccccc23)cc1,-2%,7%
COc1ccc(C(C(=O)NC2CCCCC2)N(C(=O)c2sc(C)nc2C)c2ccc(OC)cc2)cc1 (stereo unspecified),3%,?
COC(=O)c1ccc(C(=O)OC)c(NC(=O)c2c(-c3ccccc3)noc2C)c1,5%,3%
SMILES,Cruzain inh Det,Cruzain inh noDet
O=C(CSc1nc2c([nH]c3ccccc32)c(=O)n1-c1ccccc1)N1CCCCC1,0%,-7%
COc1ccc2oc(=O)c(/C(C)=N/Nc3nc(-c4cc(C)ccc4C)cs3)cc2c1,-21%,13µM*
Cc1ccc(-c2csc(C3C(N)=NC(S)=C(C#N)C34CCCCC4)n2)cc1 (stereo unspecified),-9%,16µM*
CCC1CCCCN1CCCNC(=O)c1ccc2c(c1)N(Cc1cccc(C)c1)C(=O)c1ccccc1S2(=O)=O (stereo unspecified),3%,0%
CC(=O)Nc1ccc(S(=O)(=O)NCC(=O)OCC(=O)c2cc(C)n(-c3ccc4c(c3)OCO4)c2C)cc1,-4%,?
CCNc1nc(SCc2ccccc2)nc(N2CCOCC2)n1,-10%,2%
CCCC(=O)Nc1ccc(-c2ccc(NC(=O)CCC)cc2)cc1,-1%,13µM*
O=C1OCCN1C(=O)[C@H]1[C@H](c2ccc([N+](=O)[O-])cc2)C(c2ccccc2)=NN1c1ccc(Br)cc1,-3%,14µM*
CCOC(=O)c1cc(-c2ccccc2)sc1NC(=O)CC,-9%,1%
CNC(=S)N1N=C(c2ccc(C)cc2)CC1c1ccc(Cl)cc1 (stereo unspecified),-8%,-30%
COc1ccc(Cl)cc1NC(=O)CSc1cn(CC(=O)N2CCCCCC2)c2ccccc12,-5%,?
CCOc1ccc(C(=O)N(Cc2cc(OC)c(OC)c(OC)c2)c2ccccn2)cc1,-2%,27%
CC(C)n1cc(/C=C2/NC(=O)N(c3cccc(Cl)c3)C2=O)c2ccccc21,0%,16µM*
COc1ccc2c(c1)C(=O)[C@H](OC(=O)NCc1ccco1)[C@@H](c1ccc(OC)c(Br)c1)O2,-1%,-13%
CC(=O)Nc1ccccc1-c1nc2ccccc2n(CC(=O)Nc2cccc(C)c2C)c1=O,0%,?
CCCCCCC(=O)Nc1nc(C)c(-c2csc(Nc3cc(OC)ccc3OC)n2)s1,-2%,10µM*
O=C(N/N=C/c1ccccc1Br)c1ccc(CSc2cccc3cccnc23)cc1,1%,10µM*
CC(=O)c1nn(-c2cccc(Br)c2)cc1C(=O)c1ccc(Br)cc1,4%,13µM*
Cc1cccc(C)c1Nc1c(-c2ccccc2Cl)nc2cnccn12,-6%,13%
